# Test results from PubChem BioAssay.
# Assay: binders of probe aFGF10 on microarray, primary screen, stem cell growth factor project, biochemical, small-molecule microarray, fluorescence 635/667 (AID 1071);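 note: score merges 667 nm spot intensity and signal to noise from triplicate slides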
# Conditions: higher = more signal
row,Compound,composite z-score
1,CC(C)CON=C1[C@H]2CCn3c(=O)n(-c4ccccc4)c(=O)n3[C@H]2[C@H](O)[C@@H]2O[C@H]12,0.325
2,O=C1C[C@@H](O)[C@@H](O)[C@@H]2[C@@H]3C(=O)N(c4cccc(Oc5ccccc5)c4)C(=O)[C@@H]3CC[C@@H]12,0.516
3,CO[C@H]([C@@H](C)[C@H](OC)c1ccccc1)[C@H](C)[C@@H](OC)[C@H](C)C(C)=O,-0.154
4,Cc1ccc(S[C@]2(C(=O)NCC(F)(F)F)CC(=O)N(Cc3ccccc3Cl)[C@@H]2c2ccc(CO)cc2I)cc1,0.494
5,O=C1O[C@@H](c2ccccc2)[C@@H](c2ccccc2)N2[C@@H](c3ccc(O)cc3)[C@]3(C(=O)Nc4ccccc43)[C@@H](C(=O)O)[C@H]12,0.46
6,COCCNC(=O)OCC1CCCC2(CC(OC(=O)NCCc3ccc(F)cc3)CC(CCC(=O)N[C@@H](C)C(=O)OC)O2)O1 (stereo partly specified),0.632
7,CCCNC(=O)[C@@H]1c2ccccc2C(=O)N(c2ccc(C)cn2)[C@H]1c1ccc(CO)cc1,-0.857
8,CCOC(=O)[C@H](CC(C)C)NC(=O)CCC1CC(OC(=O)NCCc2ccc(F)cc2)CC2(CCCC(COC(=O)NCc3ccccc3)O2)O1 (stereo partly specified),1.02
9,CCOC(=O)CCN1C(=O)[C@H]2[C@H]3[C@H](O)[C@H](O)CC(=O)[C@H]3CC[C@H]2C1=O,0.389
10,C=CCC(OC(C)=O)[C@@H]1[C@@H](N(Cc2cc3ccccc3o2)C(=O)Cc2ccc(F)cc2)c2cc(OCCCO)ccc2N1C(=O)Cc1ccc(OC)cc1 (stereo partly specified),0.351
11,CCOC(=O)NN=C1C[C@@H](O)[C@@H](O)[C@@H]2[C@@H]3C(=O)N(C[C@@H]4CCCO4)C(=O)[C@@H]3CC[C@@H]12,0.454
